108 sequences from PubChem BioAssay AID1508600 (Functional Genomics Laboratory (NCATS/FGL), 2020) can be followed below.

In all, about 53,000 sequences went through this assay and about 3,700 (7%) were called active. The entries come from a sample that favours actives as a whole. Unmarked numbers belong to inactive results.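 Rule for the calls: active = gene knockdowns whose robust z-score for IL-1 alpha signal is at least 2 or at most -2, so actives lie on both sides; inactive = the rest.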

The assay in a line: Components of the Cytosolic LPS Sensing Pathway: Gene Identification via Genome-wide siRNA Screen.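 Note: robust z of the log signal after scaling to non-targeting control siRNA wells of the plate.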 Conditions: RAW264.7 macrophages, IL-1a HTRF, actives lie on both sides, screened at 100 nM (by protocol), cells primed 5 h with Pam3CSK4 first. The method in brief: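 Three distinct siRNAs per gene were tested singly at 100 nM in RAW264.7 macrophages. Following Pam3CSK4 priming and 24 hour LipidA transfection, IL-1a secretion was read by HTRF.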
With GGAUCUGAUCCAGACUUCUTT against Ndrg1, the z-score was 2.05 (active).
To GCGAGUUUUUGGAUGGUAGTT against Slc4a3 belongs 0.243; to GCUCACAGCAGCAUUUUACTT against 1700034H15Rik, -2.48 (active).
Next, GCAUUUAGUGAGUUCAGUGTT against Kirrel3os: 0.855; GCGAAUAUCCAACCUAUCUTT against Itgb7: -0.687; GGGAACAUGUUUUACUCUUTT against Zfp521: 1.63.
Next, GCGGGCUUUGCUGAGAUUUTT against Zbtb48: 0.604; GGCCAAAGAAGAAAGUGACTT against Opn3: -2.72 (active); GCAACGUGGUCUAUGAAUUTT against Disp2: -0.694.
On to GGAAGAAAAAAACUUCGUUTT against Gabrg3, for which the z-score was 0.186.
To GGUUUCAAGAAAGAUAUGATT against Cntnap5b belongs -0.891.
To GGUUUUGUCACCAUAGCCATT against 3110040N11Rik belongs -0.762; to GGUGGUCUCCUACAAUGCCTT against Olfr1451, 2.3 (active); to “GGCAACAUUGAACAUGCCUTT against Stambp”, -1.76.
Next, GCAGAUAGCCCACGUCAUUTT against Nfkb2: 0.881.
As to GGUGUAGACUCCAACAUGUTT against Aarsd1, the z-score is 1.69.
For GGGAUGUUUUGUUUUUAACTT against Mlc1, the z-score was 0.384.
To CCCACUGUGAAGAGAGGCATT against Xlr3c belongs -1.41.
To GCCAACCCUGAAAACCCUUTT against Gc belongs -2.54 (active).
Turning to GGGUUUGGUCGUAAACAGCTT against Limd2, the z-score was -1.06.
Next, GCUAGCCAUGGUUACCCACTT against Slc39a3: -0.818; GGUUUGAAUUCAAGUUCAUTT against Klhl5: 0.616; GGACAAUUGGAAGAUUUGGTT against Ccdc88a: -1.23.
Next, GCUGGGUUAUGAGAUUUCUTT against Tns2: 2.26 (active).
Next, GGGUAGCUACGAAGAGGAATT against Ros1: 1.72; GGUACUUAUGUGGAUUGGATT against Rint1: -0.272; GGAGAUUGGAUCCCGAAACTT against Pxn: -0.431.
With GGAAAGAGCCAUCCUUUGATT against Gnmt, the z-score is -0.186.
On to “GGACCUGAUCUUCAGGUUUTT against Gpc5”, for which the z-score is 1.73.
Next, GGUCAAGAGGAGGGUACCUTT against Foxred2: 0.313.
As for GCUUAUGUUGUUGUGCAUUTT against Zfyve21, the z-score is 0.362.
Next, GGAAGAAAAAUAUGCUUUCTT against Pls3: 2.7 (active); CCUGUCGUUUAACCCUGUCTT against Fis1: -0.96; GGAACAGCUGUGAUUAACGTT against Prdx4: 0.343.
To GCCAUUUAUUGAAACUCGCTT against Becn1 belongs -0.905; to GGUCAUGACAGGAUACCCATT against Fam163b, -1.99.
On to GGAGCUUCGGGAGAUGAUUTT against Fdxr, for which the z-score was 0.357.
To GGAAUGGAGUUUGGUUUUGTT against Extl1 belongs 2.67 (active); to GCACAACCAUAAUUCCAAATT against Olfr828, -0.343; to GGAAUUCAUCUGUGGUCUCTT against Trim50, -0.559.
To GCCCUAUCUACGAUGAAAATT against Scamp2 belongs -0.197.
As for CCUAUCAGACUGUAAUAAGTT against Kdm2b, the z-score is -0.404.
UCUGUGGACCAGGAUUUGGTT against Pcsk1n: the z-score is -2.8 (active).
Next, GGUGGAGAAAUCUGCUAAUTT against Lta4h: 1.99; GGUGUUGAGUUCAAGUCUATT against Dennd11: -0.468.
As to GCUAGUUAAGAGGAGGCUGTT against Nob1, the z-score was -0.252.
To GCCAGUUGGUUACUAUGGATT against Tax1bp3 belongs -0.412; to GGAUCACAGCAGAAGAAAUTT against Tmem144, -2.95 (active).
GCAACCUCAUACCAAAGAGTT against Zfyve26: the z-score is 0.211.
With CCGAGCAGGAUUGCAUAUATT against Cspg5, the z-score was 1.41.
Regarding GGCUAUCACACAGCAUAGATT against Rdh7, the z-score is 1.57.
To GCCAAAUACUUUUUUACCCTT against Slc38a2 belongs 0.682; to GGAUGCUAAUUCAAGUCUUTT against Slc1a7, 0.292; to CCACAUAUAUCAACAAGCUTT against Olfr916, -0.257.
To CCUGUCUGGACUUGUCUAATT against Ica1 belongs -2.05 (active).
On to GCUUACAAGUUGCUACUGGTT against Dnajc8, for which the z-score is 0.425.
Next, GGCACUCUCAGCUUUUGACTT against Olfr2: -2.43 (active); GGUUCAAAACUACACACACTT against Sp9: 0.512.
Next, GGACAAGAAUUGGAACAAATT against Zfp84: 1.43; CGGUUCUGGGAAUUCUUUGTT against Olfr624: -2.11 (active); GGAAAGCAAUGCAUUACAATT against Zbtb6: 0.149.
Next, GGUUUUCUCGCUCAGACCATT against Wt1: 0.352.
On to GGAGGAAGACAUUGUGUGUTT against Tnfrsf11b, for which the z-score is -0.309.
Next, GGACCAUGAGGGAAUACAGTT against Bdkrb2: 4.91 (active); GGAUACCAAGCAUCGGAAGTT against Tfap2e: -0.0352; GGGAGAUAAAAAGUUAAGGTT against Bclaf1: 1.38.
To GGCGGGUUUGCUGAAUAACTT against Lrrc26 belongs 2.43 (active).
To GGAAAAUGAGAUCAUGCCCTT against Sdf4 belongs -0.488.
As for GGAACAAAGAUUGAGAGAATT against Sltm, the z-score was -1.62.
Next, GGAUGGUGUUGUGUUUAAATT against Chst2: 0.962; CCAUGAAUAGCAUCUUUGCTT against Adamtsl2: -0.25.
With GGAAGAUACGUGCAAAAUGTT against Rbms2, the z-score is -0.562.
To GGCAUCUCUGAGUUACAUUTT against Snu13 belongs 0.695; to GCCACGUUCAAACAGUACCTT against Slc1a7, 3.94 (active).
Next, GGUUCAACAUGAAAAUGAUTT against Lingo2: -0.251; GGAGACCUGGCAAAUGUAATT against Dctn5: 0.884; GGAAAUGUACAUCAUCAAGTT against Cnga2: -1.24.
To GGAUUCAAUUUUUUGCCAUTT against Pbdc1 belongs -1.74; to GGAGCUAGUAUGUUCAACATT against Ubqln1, -0.942.
Take GGAUUACCUAAAUUUAGGATT against Hfm1: the z-score was 0.14.
Next, GGACUAGCAAGGCAAGUGATT against Dnase2b: 1.32.
To GGCCACCAAGAAAUUCAAATT against Cd22 belongs 4.16 (active); to GGAUGAGUUAAGUUUCUCATT against Sh3d19, -1.57; to CCAUGGAAUCUCCUAUACCTT against C4bp, -0.679.
Next, GCCAUCUGCUUUAACCUCUTT against Aebp2: 0.238; GGCGAAUUAUUGAAAACGUTT against Actr8: 0.916; GGUGAAAGAGAAGACUGAATT against Aimp1: -0.418.
Regarding GCACCUGACAGAUACUUCCTT against Ints4, the z-score was -2.1 (active).
With GGAACCAAUCAGUUGGUUATT against Taf7, the z-score is 0.395.
To GGCCUGCGUUCAGAAGAGUTT against Wrn belongs 3.46 (active); to CCAUUCUACACUUUUCCACTT against Krtap1-5, -0.909; to CCGGCUAAAUCACCGUGCUTT against Clpb, -0.647.
Next, “CCAGAAGAACAAGGAAGUATT against Gm6460”: -0.914; “GGAUCAAAAGGUGAAUGCUTT against Vmn1r67”: -2.54 (active).
In the case of GGAUCAACUGGUGACACAGTT against Preb, the z-score was -0.00996.
To CCUACUGUCUAAGAAUACATT against Olfr1138 belongs -1.65; to GCAGUACCGAGCAGCAGAATT against Acad10, -2.41 (active); to GGUUUUCUAGUUUGAGUUUTT against Atp1b2, 1.29.
CCUUAUAAGAAAGAUAGACTT against Nhlrc2: the z-score was -0.591.
To GGAGUUUAUGAGGAACUCGTT against Zwint belongs -0.0598; to CCCAUUGAACAGGAUGUUATT against Coq9, -0.292.
Consider GGAAUUCUCUCAGCAGAAGTT against 1110038F14Rik, for which the z-score is -2.17 (active).
As to CCUACUACAUCCGCUACUGTT against Apba2, the z-score was -0.366.
As to GGUCAUUCCCAUUAAACAGTT against Emc8, the z-score was -2.57 (active).
To GGGCAACUAUCUUCAAAAATT against Nxnl2 belongs 0.328.
For GGACUUCUCCUUUAAUAAUTT against Cox7a2l, the z-score was -0.494.
In the case of GGAUGUGCAAGGAAUCUCATT against Spint1, the z-score is 0.741.
Next, GGCUUUGAGAUAUGAACAGTT against Arrdc2: 2.53 (active).
